# Screening data: PubChem BioAssay, National Center for Advancing Translational Sciences (NCATS)
# MCF10A rereplic: DNA re-replication induction in MCF 10a cells | 350,000 tested, 2.9% active | Potency, µM (highest dose often 46.1 µM), without a hit: at the top dose activity, positive = re-replication, hits mostly activators | MCF 10A DNA re-replication, Hoechst nuclear intensity, 48 h; further: % of control where 0% means no effect; nearly all actives have a fitted effect of over 50% in size
# ELG1 repair inh: inhibitors of ELG1-dependent DNA repair in HEK293T cells; HEK293T ELG1-luciferase reporter, luminescence, 16 h; DNA damage induced by 5-fluorouridine; Potency, µM (top dose mostly 46.1 µM), for inactives: at the highest dose activity change, negative = inhibition, hits mostly inhibitors; 330,000 tested, 2.3% active; AID 504467; further: on the % scale 0 is the no-effect control and ±100 the full control effect; nearly all actives have a fitted effect of over 55% in size
#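 Luminescence from the luciferase reporter, measured 30 min after ONE-Glo reagent at room temperature, was the read-out. Beforehand, 2,000 cells per well were exposed for 16 hr at 37 °C to 5-fluorouridine together with compound or vehicle.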
# KB-3-1 cytotox: kills parental KB-3-1 adenocarcinoma cells; KB-3-1 viability, CellTiter-Glo ATP luminescence, 72 h; Potency, µM (top dose mostly 46.1 µM), most hits filed as cytotoxic; 400,000 tested, 1.4% active; further: on the % scale 0 is the no-effect control and ±100 the full control effect; nearly all actives have a fitted effect of over 60% in size
#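 Screening of KB-3-1 cells (DMEM, 10% FBS, phenol-red free) ran from lowest to highest compound concentration; after 72 h at 37 °C viability was read luminescently and curves fitted.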
# SW480 rerep: inducers of DNA re-replication in SW480 colon cancer cells; SW480 DNA re-replication, Hoechst DNA content imaging, 48 h; AID 624297; Potency, µM (doses to about 46.1 µM), for the others: at the highest dose re-replication activation, usual class: activators; 340,000 tested, 1.8% active; further: % of control where 0% means no effect; nearly all actives have a fitted effect of over 55% in size
#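 250 cells/well; 23 nL cpd via pin tool; 48 hr, 37 C, 5% CO2; Hoechst 40 min; imager read of total nuclear intensity, ex 405/em 500-530 nm.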
# KB-V1 MDR tox: KB-V1 MDR subline cytotoxicity | KB-V1 MDR cells viability, CellTiter-Glo, 72 h | Potency, µM (titrated, usually from 46.1 µM), actives largely listed as cytotoxic | 400,000 tested, 3.4% active | AID 1347076; further: on the % scale 0 is the no-effect control and ±100 the full control effect; nearly all actives have a fitted effect of over 60% in size
#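 KB-V1 cells (P-gp-expressing MDR subline of KB-3-1) in phenol-red-free DMEM with 10% FBS were exposed to library compounds over a concentration series for 72 h at 37 degrees C. Viability read by CellTiter-Glo luminescence; concentration-effect curves fitted after normalization.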
# * marks the source's active call; other numbers are inactive results; i = inactive; ? = inconclusive; · = no result shown. The list is not random: actives were taken first. Their share in the collection is about 8.1%. The call rests on the fitted dose curve; in most records, active means well fitted curve in the direction sought with a large enough effect; inconclusive means small, poorly fitted or top-dose-only effect, or another doubt; inactive means no such curve, though single readings can be large; an effect the other way counts as inactive or inconclusive. Potency means the concentration at half of the fitted maximal effect.
SMILES,MCF10A rereplic,ELG1 repair inh,KB-3-1 cytotox,SW480 rerep,KB-V1 MDR tox
O=C(COc1ccccc1C(=O)Nc1ccccc1)c1ccc(Br)cc1,-10.9%,?,i,-8.8%,?
COc1ccc(N2CCN(C(=O)Oc3ccc([N+](=O)[O-])cc3)CC2)cc1,·,·,i,·,i
CC(/C=C/c1ccc(N(C)C)cc1)=N\N=C1\NC(=O)CC(C(=O)Nc2ccccc2)S1 (stereo not given),11.6µM*,?,i,?,i
Cc1ccc2c(c1)NC(=O)[C@@]1(C)[C@@H](c3ccccc3)[C@H]3COc4ccccc4[C@@H]3N1C2=O,-8.1%,-5.8%,i,1.7%,i
COc1ccc(-c2nsc3c(N4CCCCC4C)ncnc23)cc1 (stereo not given),?,?,i,18.8%,i
CC(Oc1ccc(Br)cc1)C(=O)Nc1ccc(S(=O)(=O)NC2=NCCCCC2)cc1 (stereo not given),-2.8%,·,i,-1.7%,23.1µM*
CC(C)N(C(=O)CSc1ccc(S(=O)(=O)N2CCCCC2)cn1)c1ccccc1,5.8µM*,?,?,-10.1%,i
CCCCc1c(-c2ccc(OC)c(OC)c2)ncn1CCc1ccccc1OC,·,·,?,·,9.2µM*
COc1cc(C2=NOC(C(=O)N3CCCc4ccccc43)C2)cc(OC)c1OC (stereo not given),-1.7%,?,i,-1.2%,i
Cc1ccc2[nH]c(O)c(N=Nc3nc4ccccc4s3)c2c1,-9.1%,?,?,0.9%,13µM*
Cc1cccc(CS(=O)(=O)c2ncc(Cl)c(C(=O)Nc3c(C)cccc3C)n2)c1,?,-11.6%,?,?,?
COc1ccc(Br)cc1CN(C)C(C)C(=O)Nc1cccc(C(C)=O)c1 (stereo not given),20.4%,25.9µM*,i,5.9%,?
CCN(CC)S(=O)(=O)c1cccc(C(=O)NCC(c2ccccc2)N(C)C)c1 (stereo not given),?,7.6%,i,-2.8%,?
CCCn1c(NCc2ccco2)nc2c1c(=O)n(C)c(=O)n2C,0.4%,?,?,-6.7%,14.6µM*
CC(=O)O[C@@]12CO[C@@H]1C[C@H](O)[C@@]1(C)C(=O)[C@H](O)C3=C(C)[C@@H](OC(=O)C(O)[C@@H](NC(=O)OC(C)(C)C)c4ccccc4)C[C@@](O)([C@@H](OC(=O)c4ccccc4)[C@H]21)C3(C)C (stereo not given in full),?,·,·,0.0075µM*,·
Cc1c(C(=O)NCc2ccccc2)c(-c2ccccc2)nn1-c1ccccc1,?,?,i,-5.4%,i
O=C(OCC(=O)N1CCCC1)c1c(Cl)cccc1Cl,-14.4%,?,i,-19.3%,i
COc1cccc(C#Cc2c(C=O)n(C)c3ccccc23)c1,?,-19.6%,i,2.31µM*,?
C#CCN1C=C(C(=O)OCC)C(C)N(Cc2ccccc2I)S1(=O)=O (stereo not given),23.1µM*,?,i,1.3µM*,i
COc1ccc(-c2c(C#N)c(SCC(=O)c3cc4ccccc4oc3=O)nc(C)c2C(=O)Nc2ccccc2)cc1,5.17µM*,?,18.4µM*,20.6µM*,?
COC(=O)[C@@]1(Cc2ccc(F)cc2)[C@H]2c3cc(C(=O)N4CCCC4)n(CCc4ccc(O)c(O)c4)c3C[C@H]2CN1C(=O)c1ccccc1,4.8%,-28.4%,·,5.8%,·
CN1C(=O)/C(=C/c2cccc(Cl)c2)Sc2ccc(C(=O)N3CCOCC3)cc21,20.6µM*,?,i,?,i
Nc1nc2ncccc2cc1C(=O)NCCc1cccs1,·,·,?,·,i
CC(=O)C1=C(O)C2(C)c3c(O)c(C)c(O)c(C(C)=O)c3OC2CC1=O (stereo not given),·,·,i,·,16.4µM*
Cc1ccccc1CN(C)CCS(=O)(=O)c1cc(Cl)ccc1Cl,9.2µM*,12.1%,?,18.4µM*,?
O=C(OCc1ccccc1)c1ccc(NCc2cc(O)ccc2O)cc1,?,·,3.66µM*,?,2.59µM*
CCOc1ccc(/C=N/NC(=O)c2ccoc2C)cc1OC,-2.1%,?,i,?,i
COc1cccc(N/C(SCc2ccccc2F)=C(/C#N)C(=O)NCc2cccs2)c1,?,-15.6%,i,?,16.4µM*
